Results filed as inconclusive are left out. Some compounds were tested as several samples or in several runs, with calls that do not always agree. Calls of active or inactive are those of the source. Rule for the calls, unless noted: active = hit-call score of the fitted dose curve at least 0.9, where 1 is the maximum; inactive = score below 0.9.
Tests used:
[1] = read-out: urokinase plasminogen activator (uPA), PLAU (gene 5328); test: BSK_KF3CT_uPA: BioMAP Diversity Plus: KF3CT Assay for urokinase plasminogen activator (uPA) Biomarker Activity (AID 2283075); settings: primary human keratinocytes with fibroblasts; actives raise or lower the signal
Procedure, shortened: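 Values derive from bidirectional fitting against DMSO controls. Keratinocyte/foreskin fibroblast co-cultures received chemical; 24 h later uPA was detected by ELISA, with SRB total-protein staining in parallel wells for overt cytotoxicity.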

CD40, CD40 (gene 958) = test: BSK_LPS_CD40: BioMAP Diversity Plus: LPS Assay for CD40 Biomarker Activity (AID 2283076); settings: primary human HUVEC with PBMC; actives raise or lower the signal
Procedure, shortened: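 HUVEC plus PBMC co-culture stimulated with LPS; CD40 quantified by ELISA 24 h after compound dosing. Fitting was bidirectional relative to DMSO. SRB staining of parallel cultures flagged overt cytotoxicity.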

[2] = read-out: E-selectin (Homo sapiens) (UniProt P16581); test: BSK_LPS_Eselectin: BioMAP Diversity Plus: LPS Assay for Eselectin Biomarker Activity (AID 2283077); settings: primary human HUVEC with PBMC; actives raise or lower the signal
Procedure, shortened: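 Human umbilical vein endothelial cells co-cultured with PBMC under LPS stimulation; cell-surface E-selectin measured by ELISA 24 h after dosing. Change in either direction versus DMSO, with SRB total-protein staining in parallel cultures for cytotoxicity.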

[3] = read-out: Interleukin-8 (IL8), CXCL8 (gene 3576); test: BSK_LPS_IL8: BioMAP Diversity Plus: LPS Assay for Interleukin-8 (IL8) Biomarker Activity (AID 2283078); settings: primary human HUVEC with PBMC; actives raise or lower the signal
Procedure, shortened: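 Human umbilical vein endothelial cells co-cultured with PBMC, LPS-stimulated, exposed to compound for 24 h. IL-8 quantified by ELISA; fitted in both directions against DMSO, with SRB total-protein staining of parallel cultures for cytotoxicity.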

[4] = BSK_LPS_SRB: Viability Assessment in the BioMAP Diversity Plus: LPS Assay (AID 2283079); settings: primary human HUVEC with PBMC;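 note: total protein by sulforhodamine B absorbance as a cytotoxicity measure; measured one day after compound addition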
Procedure, shortened: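 Co-culture of human umbilical vein endothelial cells and PBMC, read 24 h after dosing. Total protein by 0.1% SRB staining after 10% TCA fixation, absorbance at 560 nm; bidirectional fit against DMSO.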

[5] = read-out: Interleukin-1 alpha (IL1a), IL1A (gene 3552); test: BSK_LPS_IL1a: BioMAP Diversity Plus: LPS Assay for Interleukin-1 alpha (IL1a) Biomarker Activity (AID 2283080); settings: primary human HUVEC with PBMC; actives raise or lower the signal
Procedure, shortened: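 Human umbilical vein endothelial cells co-cultured with PBMC and stimulated with LPS; IL-1a measured by ELISA 24 h after dosing. Bidirectional fitting against DMSO; cytotoxicity checked by SRB staining in parallel cultures.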

[6] = read-out: Monocyte Chemoattractant Protein-1 (MCP1), CCL2 (gene 6347); test: BSK_LPS_MCP1: BioMAP Diversity Plus: LPS Assay for Monocyte Chemoattractant Protein-1 (MCP1) Biomarker Activity (AID 2283081); settings: primary human HUVEC with PBMC; actives raise or lower the signal;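 for AC50: secreted MCP-1 protein quantified by ELISA in culture supernatant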
Procedure, shortened: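 Human umbilical vein endothelial cells co-cultured with PBMC, LPS-stimulated; secreted MCP-1 measured by ELISA 24 h after compound addition. Bidirectional curve fitting against DMSO baseline; SRB total-protein staining in parallel cultures for cytotoxicity.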

[7] = BSK_LPS_PGE2: BioMAP Diversity Plus: LPS Assay for Prostaglandin E2 (PGE2) Biomarker Activity (AID 2283082); settings: primary human HUVEC with PBMC; actives raise or lower the signal;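 for AC50: secreted prostaglandin E2 measured by ELISA in LPS-stimulated co-culture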
Procedure, shortened: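 Compounds were added to the LPS co-culture of endothelium and PBMC, and PGE2 was measured by ELISA after 24 h. Responses in either direction were fitted with DMSO as baseline.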

[8] = read-out: Macrophage colony-stimulating factor (MCSF), CSF1 (gene 1435); test: BSK_LPS_MCSF: BioMAP Diversity Plus: LPS Assay for Macrophage colony-stimulating factor (MCSF) Biomarker Activity (AID 2283083); settings: primary human HUVEC with PBMC; actives raise or lower the signal
Procedure, shortened: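 HUVEC–PBMC co-culture, M-CSF measured by ELISA 24 h after chemical dosing. Fitted in both directions relative to DMSO as negative control; overt cytotoxicity assessed by SRB total-protein staining in parallel cultures.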

[9] = read-out: Tumor necrosis factor (Homo sapiens) (UniProt P01375); test: BSK_LPS_TNFa: BioMAP Diversity Plus: LPS Assay for Tumour Necrosis Factor alpha (TNFa) Biomarker Activity (AID 2283085); settings: primary human HUVEC with PBMC; actives raise or lower the signal;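 for AC50: TNFa protein level quantified by ELISA in the co-culture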
Procedure, shortened: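 Cells (umbilical vein endothelium plus peripheral blood mononuclear cells) were dosed with chemical, incubated 24 h, then TNFa was quantified by ELISA; values derive from bidirectional fitting with DMSO as baseline.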

[10] = read-out: Vascular cell adhesion molecule 1 (VCAM1), VCAM1 (gene 7412); test: BSK_LPS_VCAM1: BioMAP Diversity Plus: LPS Assay for Vascular cell adhesion molecule 1 (VCAM1) Biomarker Activity (AID 2283086); settings: primary human HUVEC with PBMC; actives raise or lower the signal
Procedure, shortened: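 Cells are dosed in an LPS-stimulated endothelial/mononuclear co-culture and, after 24 h, VCAM-1 is quantified by ELISA. Activity in either direction is fitted relative to the DMSO negative control.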

CD38, CD38 (gene 952) = test: BSK_SAg_CD38: BioMAP Diversity Plus: SAg Assay for CD38 Biomarker Activity (AID 2283087); settings: primary human HUVEC with PBMC; actives raise or lower the signal
Procedure, shortened: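 CD38 quantified by ELISA (fluorescence) in a superantigen-activated endothelial cell–PBMC co-culture at 24 h post-dose. Activity fitted in both directions relative to DMSO; parallel SRB and Alamar Blue cytotoxicity read-outs.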

CD69, CD69 (gene 969) = test: BSK_SAg_CD69: BioMAP Diversity Plus: SAg Assay for CD69 Biomarker Activity (AID 2283089); settings: primary human HUVEC with PBMC; actives raise or lower the signal;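 for AC50: cell surface CD69 protein quantified by ELISA with fluorescence detection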
Procedure, shortened: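 HUVEC co-cultured with PBMC were dosed with chemical, and CD69 was measured by ELISA with fluorescence read-out 24 h later. Bidirectional curve fitting used DMSO as negative control and activity baseline.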

[11] = read-out: Monocyte Chemoattractant Protein-1 (MCP1), CCL2 (gene 6347); test: BSK_SAg_MCP1: BioMAP Diversity Plus: SAg Assay for Monocyte Chemoattractant Protein-1 (MCP1) Biomarker Activity (AID 2283090); settings: primary human HUVEC with PBMC; actives raise or lower the signal
Procedure, shortened: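 Values derive from bidirectional fitting of ELISA-measured MCP1 against DMSO controls. Readings were taken 24 h after dosing human vascular endothelial cells co-cultured with peripheral blood mononuclear cells under superantigen stimulation.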

[12] = read-out: Monokine induced gamma interferon (MIG), CXCL9 (gene 4283); test: BSK_SAg_MIG: BioMAP Diversity Plus: SAg Assay for Monokine induced gamma interferon (MIG) Biomarker Activity (AID 2283092); settings: primary human HUVEC with PBMC; actives raise or lower the signal
Procedure, shortened: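 HUVEC plus human PBMC co-culture, chemicals dosed and MIG (CXCL9) quantified by ELISA at 24 h. Bidirectional curve fitting against DMSO as negative control and baseline, so both gain and loss of signal count as activity.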

[13] = BSK_SAg_PBMCCytotoxicity: PBMC Cytotoxicity Assessment in the BioMAP Diversity Plus: SAg Assay (AID 2283093); settings: primary human HUVEC with PBMC;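 note: PBMC viability measured as Alamar Blue reduction fluorescence at 546/580 nm; fitted both ways against DMSO so a hit may be loss or gain of signal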;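 for AC50: PBMC superantigen activated with SEB plus TSST-1 one hour after compound addition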
Procedure, shortened: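 Alamar Blue reduction (6 h, 546/580 nm) reports PBMC cytotoxicity after 90 h superantigen activation (SEB, TSST-1; 20 ng/mL final each) with 1 h compound pre-treatment. Gain or loss of signal fitted versus DMSO.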

[14] = read-out: Interleukin-8 (IL8), CXCL8 (gene 3576); test: BSK_SAg_IL8: BioMAP Diversity Plus: SAg Assay for Interleukin-8 (IL8) Biomarker Activity (AID 2283094); settings: primary human HUVEC with PBMC; actives raise or lower the signal
Procedure, shortened: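 Chemicals were dosed onto a human endothelial–PBMC co-culture, and IL-8 was quantified by ELISA after 24 h. Both increases and decreases were fitted relative to DMSO.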

[15] = BSK_SAg_Proliferation: Cell Proliferation Assessment in the BioMAP Diversity Plus: SAg Assay (AID 2283095); settings: primary human HUVEC with PBMC;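 note: relative cell number as total protein by SRB absorbance in sub-confluent culture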
Procedure, shortened: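 Absorbance of sulforhodamine B at 560 nm reports total protein in a human vascular endothelial/PBMC co-culture after 96 h chemical exposure. Gain or loss of signal is fitted in both directions against DMSO.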

[16] = BSK_SAg_SRB: Viability Assessment in the BioMAP Diversity Plus: SAg Assay (AID 2283096); settings: primary human HUVEC with PBMC;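 note: cells read one day after compound addition; hits may be either gain or loss of signal compared with DMSO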
Procedure, shortened: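 This overt-cytotoxicity endpoint quantifies protein in human endothelial/PBMC co-cultures at 24 h using SRB absorbance (560 nm) after trichloroacetic acid fixation. Values reflect signal change from the DMSO negative control, fitted bidirectionally.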

[17] = molecular target: human CYP19A1, CYP19A1 (gene 1588) (UniProt P11511); test: NVS_ADME_hCYP19A1: NovaScreen (NVS) CYP450-related Enzyme Activity (ADME) Assay for human CYP19A1 (AID 2283098; active = hit-call score of the fitted dose curve at least 0.9, where 1 is the maximum)
Procedure, shortened: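 Compounds were first screened at 10 uM in duplicate against purified enzyme, with a fluorogenic substrate and fluorescence intensity detection after 0.5 h. Inhibition appears as reduced signal against acetonitrile control.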

Measured: AC50

Sequence of E-selectin (Homo sapiens) (P16581 whole entry, looked up): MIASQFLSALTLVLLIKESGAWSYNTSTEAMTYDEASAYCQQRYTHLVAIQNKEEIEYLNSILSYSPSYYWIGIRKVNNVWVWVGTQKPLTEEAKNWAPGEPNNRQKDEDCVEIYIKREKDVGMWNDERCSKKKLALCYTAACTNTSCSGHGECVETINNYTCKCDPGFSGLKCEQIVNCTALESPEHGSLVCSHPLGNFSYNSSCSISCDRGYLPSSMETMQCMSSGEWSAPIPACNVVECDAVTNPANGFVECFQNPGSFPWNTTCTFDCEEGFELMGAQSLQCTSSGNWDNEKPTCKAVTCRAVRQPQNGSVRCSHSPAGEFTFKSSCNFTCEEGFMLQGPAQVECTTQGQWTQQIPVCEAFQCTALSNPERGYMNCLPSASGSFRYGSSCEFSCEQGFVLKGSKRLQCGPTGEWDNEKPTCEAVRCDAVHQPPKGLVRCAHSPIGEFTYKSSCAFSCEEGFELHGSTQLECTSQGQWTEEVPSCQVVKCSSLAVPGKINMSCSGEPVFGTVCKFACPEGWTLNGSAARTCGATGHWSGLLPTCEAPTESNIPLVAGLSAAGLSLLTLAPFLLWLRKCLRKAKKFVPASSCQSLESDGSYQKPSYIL
Sequence of Tumor necrosis factor (Homo sapiens) (P01375 whole entry, looked up): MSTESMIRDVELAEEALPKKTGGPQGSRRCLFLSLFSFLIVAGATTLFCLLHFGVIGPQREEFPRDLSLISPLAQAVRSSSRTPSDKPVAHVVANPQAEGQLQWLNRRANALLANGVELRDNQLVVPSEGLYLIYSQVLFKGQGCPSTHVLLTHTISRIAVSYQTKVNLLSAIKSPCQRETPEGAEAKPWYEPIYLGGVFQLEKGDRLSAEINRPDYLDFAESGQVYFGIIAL
Sequence of human CYP19A1, CYP19A1 (gene 1588) (P11511 whole entry, looked up): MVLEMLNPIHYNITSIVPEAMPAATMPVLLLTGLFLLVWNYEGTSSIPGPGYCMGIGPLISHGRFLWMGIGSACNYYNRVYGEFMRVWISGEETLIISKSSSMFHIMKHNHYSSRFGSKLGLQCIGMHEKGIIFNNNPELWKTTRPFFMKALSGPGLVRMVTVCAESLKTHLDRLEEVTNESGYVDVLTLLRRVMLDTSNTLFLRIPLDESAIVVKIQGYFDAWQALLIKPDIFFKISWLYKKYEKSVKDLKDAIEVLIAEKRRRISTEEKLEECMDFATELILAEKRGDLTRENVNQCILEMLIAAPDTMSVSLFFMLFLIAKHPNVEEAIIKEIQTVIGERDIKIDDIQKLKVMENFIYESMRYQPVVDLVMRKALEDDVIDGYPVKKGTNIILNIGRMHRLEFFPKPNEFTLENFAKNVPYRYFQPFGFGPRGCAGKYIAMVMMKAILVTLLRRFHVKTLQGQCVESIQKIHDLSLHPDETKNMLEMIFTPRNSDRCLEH

c1ccc2c(c1)ccc1ncccc12
active: CD40, CD40 (gene 958) 20 µM | [4] 20 µM | [5] 20 µM | [6] 3.97 µM | [10] 2.69 µM | CD38, CD38 (gene 952) 29.7 µM | [16] 28.1 µM
not listed: [17]
inactive: all other assays above

CC(C)(c1cc(Br)c(OCCO)c(Br)c1)c1cc(Br)c(OCCO)c(Br)c1
active: [1] 16.2 µM | CD40, CD40 (gene 958) 11.9 µM | [4] 16.2 µM | [7] 0.121 µM | [10] 16.2 µM | CD38, CD38 (gene 952) 5.1 µM | CD69, CD69 (gene 969) 2.31 µM | [15] 0.479 µM
not listed: [17]
inactive: all other assays above

O=C1CCCN1CCO
not listed: [17]
inactive: all other assays above

CN1C(=O)N(C)C(O)C1O (stereo not drawn)
inactive: [1] | CD40, CD40 (gene 958) | [2] | [3] | [4] | [5] | [6] | [7] | [8] | [9] | [10] | CD38, CD38 (gene 952) | CD69, CD69 (gene 969) | [11] | [12] | [13] | [14] | [15] | [16]
active: CD40, CD40 (gene 958) 1.5 µM

C#CC1(O)CC[C@H]2[C@@H]3CCC4=CCCC[C@@H]4[C@H]3CC[C@@]21C (stereo partly drawn)
inactive: [7]
active: [1] 35.1 µM | CD40, CD40 (gene 958) 20 µM | [2] 30.3 µM | [3] 35 µM | [4] 20 µM | [5] 29.6 µM | [6] 35.7 µM | [8] 29 µM | [9] 33.3 µM | [10] 29.9 µM | CD38, CD38 (gene 952) 35.1 µM | CD69, CD69 (gene 969) 29.7 µM | [11] 31.8 µM | [12] 31.8 µM | [13] 20 µM | [14] 20 µM | [15] 12.3 µM | [16] 28 µM

CCCCCCCC/C=C\CCCCCCCC(=O)O
inactive: [17]

CCO[Si](CCCN=C=O)(OCC)OCC
not listed: [17]
inactive: all other assays above

CCCCCCCCc1ccc(Nc2ccc(CCCCCCCC)cc2)cc1
not listed: [17]
inactive: all other assays above

C=CC=CC=CCCCCC
active: [15] 6.71 µM
not listed: [17]
inactive: all other assays above

O=C(Cl)c1cc(C(=O)Cl)cc(C(=O)Cl)c1
inactive: [7]
active: [1] 30.9 µM | CD40, CD40 (gene 958) 15.2 µM | [2] 31.2 µM | [3] 28.8 µM | [4] 30.5 µM | [5] 31 µM | [6] 29.9 µM | [8] 31.1 µM | [9] 36.7 µM | [10] 27.8 µM | CD38, CD38 (gene 952) 28.9 µM | CD69, CD69 (gene 969) 31.9 µM | [11] 29.1 µM | [12] 34.2 µM | [13] 12.6 µM | [14] 20 µM | [15] 12.7 µM | [16] 30.7 µM
